Assay results taken from PubChem BioAssay AID686978 (National Center for Advancing Translational Sciences (NCATS), 2013).
Among all 420,000 compounds or so, about 64,000 (15%) were called active. Not shown: some 27% with an inconclusive outcome. Calls follow the shape of the dose curve; as a rule, active = well fitted inhibition curve with a large enough effect; inconclusive = small, poorly fitted or top-dose-only effect; inactive = flat fitted curve, though single readings scatter. These entries were drawn from the full list. Entries that show only a call come without a potency.

experiment: qHTS for Inhibitors of human tyrosyl-DNA phosphodiesterase 1 (TDP1): qHTS in cells in absence of CPT; settings: DT40 Tdp1-/- hTDP1 cells, no CPT, ATP luminescence, 48 h; activity change, negative = growth inhibition: at 46.2 µM (top of the series); also: nearly all actives have a fitted effect of over 55% in size
Outline: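 DT40 Tdp1-/-;hTDP1 cells, no CPT (DMSO vehicle only), 400 cells/well; compounds pin-transferred; ≥48 hr, 37 °C; CellTiter-Glo 30 min RT dark, luminescence read.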
Potency is read from the fitted curve at half-maximal effect.

SMILES | Potency
COc1ccc(CNC(=O)CCC(=O)Nc2nnc(C(C)C)s2)cc1 | inactive
CCCc1cc(=O)oc2c(C)c(O)c(CN3CCCCC3)cc12 | inactive
COc1ccc(S(=O)(=O)N2CCN(CC(=O)NCC3(N4CCOCC4)CCCCC3)CC2)cc1 | inactive
CCN(c1ccccc1)S(=O)(=O)c1cccc(C(=O)NCc2ccccc2CN2CCOCC2)c1 | 18.4 µM (active)
C=CCOCCN(C)C1=NS(=O)(=O)c2ccccc21 | inactive
Cc1noc(C)c1C(=O)N(CC(=O)NC1CCCC1)Cc1ccccc1F | inactive
COc1ccc(-n2ncc3c2CC(C)(C)CC3NC(=O)CCc2c(C)noc2C)cc1 (configuration not stated) | inactive
CN(C)c1nc(=Nc2cccc(Cl)c2)ss1 | 0.206 µM (active)
CCCc1nnc(NC(=O)c2cccs2)s1 | inactive
C=CCNC(=O)c1cc2nc(C3CC3)cc(C(F)F)n2n1 | inactive
O=C(CSc1nc(-c2cccc(F)c2)[nH]c1-c1ccccc1)Nc1ccc2c(c1)OCO2 | 10.3 µM (active)
Cc1cc(C)c2c(c1)cc(C)c1nnc(SCC(=O)Nc3cc(C)on3)n12 | 11.6 µM (active)
COC(=O)C1=C(C)OC(N)=C(C#N)C1c1cc(OC)ccc1OC (configuration not stated) | inactive
Cc1cc(C)n2nc(C(=O)OC(C)C(=O)c3cc(C)c(C)cc3C)nc2n1 (configuration not stated) | inactive
O=C(O)CN1c2cccc3cccc(c23)S1(=O)=O | inactive
Oc1c(C(c2ccco2)N2CCC3(CC2)OCCO3)sc2ncnn12 (configuration not stated) | inactive
COC(=O)c1ccc2nc(-c3ccc(Cl)cc3)c(Cc3cccc(F)c3)n2c1 | 23.1 µM (active)
Cc1ccc2[nH]cc(CCNC(=O)c3ccc([N+](=O)[O-])cc3)c2c1 | inactive
NC(=O)c1c(NC(=O)c2ccccc2)sc2c1CCCC2 | inactive
C=CCn1c(SCC(=O)Nc2ccc(NC(C)=O)cc2)nc2sc(C)c(C)c2c1=O | inactive
CCN(CC)C(=O)N1CCN(C(=O)c2ccc(C)cn2)CC1 | inactive
COc1ccc(OCC(=O)NNC(=O)c2cccc(C)c2)cc1 | inactive

SMILES | Potency
CCOC(=O)c1c(C)nc2c(c1C)c(=O)oc1ccccc12 | inactive
COC(=O)C1=C(c2ccccc2)c2ccccc2S(=O)(=O)N1CC(=O)Nc1ccccc1C(F)(F)F | inactive
Cc1cccc(-n2c(Cc3cc(=O)[nH]c(=O)[nH]3)nnc2SCC(=O)Nc2cccc(C(F)(F)F)c2)c1 | inactive
COc1ccc(CCNC(=O)COC(=O)Cc2ccccc2F)cc1 | inactive
CC(C)(Oc1ccc(Cl)cc1)C(=O)OCC(=O)NCCc1ccc(S(N)(=O)=O)cc1 | inactive
COCOCCn1cc(CN2CCS(=O)(=O)N(Cc3ccc(-c4ccccc4)cc3)C(CC(C)C)C2=O)nn1 (configuration not stated) | 18.4 µM (active)
Cn1cc(C(=O)c2ccc(Cl)cc2Cl)cc1C(=O)NN | inactive
CCCc1c(C(=O)Nc2ccc(F)cc2)cnn1-c1ccccc1 | 14.6 µM (active)
O=C(c1cc2cc(Br)cc(Br)c2oc1=O)N1CCOCC1 | inactive
CC(C)C(C)NC(=O)COc1ncnc2ccccc12 (configuration not stated) | inactive
O=C1C2C3C=CC(C3)C2C(=O)N1c1ccc(S(=O)(=O)Nc2nccs2)cc1 (configuration not stated) | inactive
Cc1oc2c(F)c(F)c(F)c(F)c2c1S(=O)(=O)Nc1cccc(C(F)(F)F)c1 | 20.6 µM (active)
O=C(NCCCO)C(=O)Nc1c2c(nn1-c1ccccc1)CSC2 | inactive
CCOC(=O)c1cc(C(C)C)sc1NC(=O)COC(=O)c1nccnc1N | inactive
O=[N+]([O-])c1ccc(N2CCN(c3ccc(O)cc3)CC2)c(Cl)c1 | 13 µM (active)
C=CCC1=C/C(=C\c2c(N)n3nc(CC(=O)N4CCOCC4)sc3nc2=O)C=C(OC)C1=O | inactive
COc1ccc(CC(=O)Nc2ccc(-c3nnc(-c4ccc(C)cc4)o3)cc2)cc1 | inactive
COCCCn1c(CCC(=O)O)ccc1-c1ccc(F)cc1 | inactive
COc1ccc(OC)c(C(=O)c2ccc(C(=O)O)cc2)c1 | inactive
COc1cc(/C=N/n2c(C)n[nH]c2=S)ccc1OCc1ccccc1 | inactive
COc1ccccc1-c1cc2nc(C)c(CCC(=O)NC3CCCCC3)c(C)n2n1 | inactive
Cc1ccccc1-c1nc(NC(C)C)nc2cc(-c3ccccc3)sc12 | 20.6 µM (active)

SMILES | Potency
COc1ccc(Nc2nc(N)nc(CSC(=S)N3CCC(C)CC3)n2)cc1 | inactive
Cc1cc(C)c(/C=C2\C(=O)Nc3ccccc32)[nH]1 | inactive
CCOC(=O)N1CCC(Nc2c(NCCCN3CCN(CC)CC3)c(=O)c2=O)CC1 | inactive
CCS(=O)(=O)N1CCC(C(=O)N2CCN(c3ccccc3)CC2)CC1 | inactive
CCN(CC)c1ccc(C(=O)N/N=C/c2ccc(N3CCOCC3)cc2)cc1 | inactive
CC(=O)Nc1ccc(NC(=O)CCN2C(=O)C3CC=CCC3C2=O)cc1 (configuration not stated) | inactive
Cc1ccc(C(=O)OCC(=O)Nc2ccc(Cl)cn2)cc1S(=O)(=O)N1CCOCC1 | inactive
CC(=O)c1c(N2CCN(c3ccc(F)cc3)CC2)nc(=S)n(-c2ccccc2)c1C | 20.6 µM (active)
O=C1N=C(N2CCOCC2)S/C1=C\C=C/c1ccccc1 | inactive
CS(=O)(=O)N1CCN(C(=O)CSc2ccccc2)CC1 | inactive
Cc1ccc(-c2cc(C(=O)NN)n[nH]2)o1 | inactive
Fc1c(F)c(C(F)(F)F)c(F)c(F)c1N1CCN(c2ccc3nnc(C(F)(F)F)n3n2)CC1 | 23.1 µM (active)
COCCCn1c(SCC(=O)Nc2ccccc2)nnc1-c1ccncc1 | inactive
COc1ccc(C(=O)Nc2ccnn2C2CCN(Cc3ccncc3)CC2)cc1 | inactive
COc1cccc(N2CC(NS(=O)(=O)c3ccc(Cl)cc3)CC2=O)c1 (configuration not stated) | inactive
CN(C)c1ccc(/C=c2\[nH]c(=O)/c(=C/c3ccc(N(C)C)cc3)[nH]c2=O)cc1 | inactive
CCOC(=O)C1(C(F)(F)F)N=C(N(C)C)OC(N(C)C)=N1 | inactive
O=S1(=O)CCOC[C@H](Cc2ccccc2)N1Cc1ccccc1Br | inactive
O=C(CCNC(=O)C1CCN(S(=O)(=O)c2ccccc2)CC1)NC1CC1 | inactive
COc1ccc(/C=C/CN2CCN(Cc3ccc(C)cc3)C(CCO)C2)cc1 (configuration not stated) | inactive
Cc1ccc(Cn2c(=O)n(Cc3nc(-c4ccccc4)no3)c(=O)c3cc4c(cc32)OCO4)cc1 | inactive
CCNS(=O)(=O)c1cc(-c2nnc(Nc3cccc(C(F)(F)F)c3)c3ccccc23)ccc1C | 5.8 µM (active)

SMILES | Potency
O=C(NNc1ccccn1)c1ccc(Cl)nc1 | inactive
Fc1cc(Br)ccc1NC(=S)Nc1cccnc1 | inactive
Cc1[nH]c2ccccc2c1C(=O)CSCC(=O)O | inactive
Cc1ccccc1OS(=O)(=O)c1cccc([N+](=O)[O-])c1 | inactive
CCOC(=O)C1=C(c2ccccc2)O/C(=C(/C(=O)OC)C(F)(F)F)S1 | inactive
NC(=O)COC(=O)c1ccc2c(c1)C(=O)N(Cc1ccco1)C2=O | inactive
Cn1cccc1C(=O)N1CCc2ccccc2C1 | inactive
CCOC(=O)c1ccc(N2C(=O)CC(Sc3nc(O)c(CC)c(=O)[nH]3)C2=O)cc1 (configuration not stated) | inactive
CC(=O)c1sc(NC(=O)c2cccc3ccccc23)nc1C | inactive
CC(C)c1ccc(NC(=O)C2CCCN(S(=O)(=O)c3cccnc3)C2)cc1 (configuration not stated) | 7.31 µM (active)
COc1cc(=O)n2c(c1C(=O)NC(C)c1ccco1)CCN(Cc1cc(C)cc(C)c1)CC2 (configuration not stated) | inactive
O=[N+]([O-])c1ccc(/C=C/c2ccc3cccnc3c2)cc1 | 10 µM (active)
COc1ccc(NC(=O)CSc2nnc(Cc3ccccc3)c(=O)n2N)cc1 | inactive
O=C(COC(=O)CSc1ccccc1)Nc1ccc(F)cc1F | inactive
COc1cc(C2C(C(=O)c3cccs3)=C(O)C(=O)N2CCN2CCOCC2)ccc1OCCC(C)C (configuration not stated) | inactive
CCCNC(=O)c1cc(C2CCCCN2S(=O)(=O)c2cn(C)cn2)on1 (configuration not stated) | inactive
CC(=O)Nc1c2c(nn1-c1cccc(C)c1)CSC2 | inactive
O=C(Cn1nnc(-c2ccccc2)n1)NCc1ccc2c(c1)OCO2 | inactive
CCn1cc(C(=O)NCc2ccc(C)cc2)c(=O)c2cc(S(=O)(=O)N3CCc4ccccc4C3)ccc21 | 11.6 µM (active)
CCOc1ccc(OCC(=O)OC(C)C(=O)NC2CCCCC2C)cc1 (configuration not stated) | inactive
Cc1cccc(NC(=O)c2sc3nc4c(c(-c5ccco5)c3c2N)CCC4)c1 | 25.9 µM (active)
Cc1cc([N+](=O)[O-])ccc1NC(=O)c1ccc(NC(=O)C(C)C)cc1 | 18.4 µM (active)

SMILES | Potency
O=C(CSC(=S)N1CCOCC1)c1cc(Br)cc(Br)c1O | inactive
COC(=O)c1sccc1NC(=O)CC1C(=O)NCCN1C(=O)Nc1ccc(F)cc1F (configuration not stated) | inactive
Cc1cnc(CN(C)C(=O)C2CCC(=O)N(CCc3cccc(F)c3)C2)[nH]1 (configuration not stated) | inactive
O=C(Nc1ccccc1C(=O)NCC1CCCO1)c1ccccc1F (configuration not stated) | inactive
COc1ccc(NC(=O)C2CCC(CNC(=O)[C@@H]3Cc4ccccc4CN3)CC2)cc1 (some centres not stated) | inactive
CCOC(=O)C1CCN(C(=O)COC(=O)C2CCN(S(=O)(=O)c3ccc4c(c3)OCCO4)CC2)CC1 | inactive
CCOc1cccc(NC(=O)C2CCCN(S(=O)(=O)c3ccc(OC)cc3)C2)c1 (configuration not stated) | 23.1 µM (active)
COc1ccc(NC(=O)C(c2ccncc2)n2c(=O)c(-c3cc4ccccc4[nH]3)nc3ccccc32)cc1 (configuration not stated) | 18.4 µM (active)
COc1ccc(OC)c2[nH]c(=O)c(CCNC(=O)C(C)(C)C)cc12 | inactive
Cc1ccc(F)cc1NC(=O)c1ccc2c(c1)OCO2 | inactive
CCOc1ccc(C(=O)COC(=O)c2ccc(-n3cnnn3)cc2)cc1 | inactive
CCN(Cc1ccccc1)C(=O)CCS(=O)(=O)c1ccc2c(c1)oc(=O)n2C | inactive
Cc1noc(C)c1C(=O)N1CCC1(C)C(=O)NS(=O)(=O)c1ccc(C#N)cc1 (configuration not stated) | inactive
Cc1c(C(=O)CN2CCOCC2)[nH]c2ccccc12 | inactive
CC(=O)c1cccc(NC(=O)c2ccncc2)c1 | inactive
CCc1cccc(NC(=O)c2cnc(N3CCOCC3)c3ccccc23)c1 | 11.6 µM (active)
C/C(=N/NS(=O)(=O)c1ccccc1)c1ccc(NC(=O)C(F)(F)F)cc1 | inactive
CC1(c2ccccc2)NC(=O)N(CC(=O)N2CC(=O)Nc3ccccc32)C1=O (configuration not stated) | inactive
CN(C(=O)CSc1nnc(N)s1)c1c(N)n(Cc2ccccc2)c(=O)[nH]c1=O | inactive
